Here are results for five sequences from article PMC11006913.

Where a chain is given by its changes, count along the chain named.

What all share (experiment): PBM; 200 nM protein, PBS
Holding throughout (details): dsDNA, one strand shown

Test [1] concerns the target T1, SIX6 (Homo sapiens, UniProt O95475 114-200, L167I).
T1 sequence: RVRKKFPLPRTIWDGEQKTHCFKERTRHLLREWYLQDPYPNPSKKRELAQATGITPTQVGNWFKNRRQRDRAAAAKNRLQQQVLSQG

The target of test [2] is T2, SIX6 (Homo sapiens, UniProt O95475 114-200, L143V).
T2 sequence: T1 sequence with L30V, I54L

Test [3] concerns the target T3, SIX6 (Homo sapiens, UniProt O95475 114-200, H141N).
T3 sequence: T1 sequence with H28N, I54L

Test [4] deals with T4, SIX6 (Homo sapiens, UniProt O95475 114-200, T165P).
T4 sequence: T1 sequence with T52P, I54L

Test [5] addresses T5, SIX6 (Homo sapiens, UniProt O95475 114-200, L167M).
T5 sequence: T1 sequence with I54M

Test [6] deals with T6, SIX6 (Homo sapiens, UniProt O95475 114-200, L143M).
T6 sequence: T1 sequence with L30M, I54L

For test [7], the target named is T7, SIX6 (Homo sapiens, UniProt O95475 114-200, L143I).
T7 sequence: T1 sequence with L30I, I54L

For test [8], the target named is T8, SIX6 (Homo sapiens, UniProt O95475 114-200, T165G).
T8 sequence: T1 sequence with T52G, I54L

Test [9] has as its target T9, SIX6 (Homo sapiens, UniProt O95475 114-200, T139Q).
T9 sequence: T1 sequence with T26Q, I54L

In test [10] the target is T10, SIX6 (Homo sapiens, UniProt O95475 114-200, T165A).
T10 sequence: T1 sequence with T52A, I54L

Test [11] concerns the target T11, SIX6 (Homo sapiens, UniProt O95475 114-200, L167V).
T11 sequence: T1 sequence with I54V

The target in test [12] is T12, SIX6 (Homo sapiens, UniProt O95475 114-200).
T12 sequence: T1 sequence with I54L

Test [13] addresses T13, SIX6 (Homo sapiens, UniProt O95475 114-200, T165I).
T13 sequence: T1 sequence with T52I, I54L

In the case of ACGGGCGG, the binding signal in test [1] was 8.9 upbm affinity estimate (log intensity, higher = more binding, comparable within an allelic series); in test [2] it was 8.8 upbm affinity estimate (log intensity, higher = more binding, comparable within an allelic series); in test [3], 8.96 upbm affinity estimate (log intensity, higher = more binding, comparable within an allelic series); in [4], 8.88 upbm affinity estimate (log intensity, higher = more binding, comparable within an allelic series); in test [5] it was 8.9 upbm affinity estimate (log intensity, higher = more binding, comparable within an allelic series); in [6], 8.96 upbm affinity estimate (log intensity, higher = more binding, comparable within an allelic series). For the same sequence, the binding signal in test [7] was 8.91 upbm affinity estimate (log intensity, higher = more binding, comparable within an allelic series); in test [8], 9.03 upbm affinity estimate (log intensity, higher = more binding, comparable within an allelic series); in test [9], 9.17 upbm affinity estimate (log intensity, higher = more binding, comparable within an allelic series); in [10], 9.02 upbm affinity estimate (log intensity, higher = more binding, comparable within an allelic series); in test [11] it was 8.77 upbm affinity estimate (log intensity, higher = more binding, comparable within an allelic series); in [12] it was 8.94 upbm affinity estimate (log intensity, higher = more binding, comparable within an allelic series). In addition, the binding signal in test [13] was 8.98 upbm affinity estimate (log intensity, higher = more binding, comparable within an allelic series).
With GTGATATA, the binding signal in test [1] was 11.3 upbm affinity estimate (log intensity, higher = more binding, comparable within an allelic series); in test [2], 10.5 upbm affinity estimate (log intensity, higher = more binding, comparable within an allelic series); in [3] it was 11.3 upbm affinity estimate (log intensity, higher = more binding, comparable within an allelic series); in [4] it was 9.96 upbm affinity estimate (log intensity, higher = more binding, comparable within an allelic series); in [5], 11 upbm affinity estimate (log intensity, higher = more binding, comparable within an allelic series); in test [6] it was 10.9 upbm affinity estimate (log intensity, higher = more binding, comparable within an allelic series). Besides, the binding signal in [7] was 10.4 upbm affinity estimate (log intensity, higher = more binding, comparable within an allelic series); in test [8] it was 11.3 upbm affinity estimate (log intensity, higher = more binding, comparable within an allelic series); in [9] it was 11.1 upbm affinity estimate (log intensity, higher = more binding, comparable within an allelic series); in test [10], 11.3 upbm affinity estimate (log intensity, higher = more binding, comparable within an allelic series); in test [11] it was 11.1 upbm affinity estimate (log intensity, higher = more binding, comparable within an allelic series); in test [12], 11.1 upbm affinity estimate (log intensity, higher = more binding, comparable within an allelic series). Besides, in test [13], the binding signal was 11.2 upbm affinity estimate (log intensity, higher = more binding, comparable within an allelic series).
Consider GCAGCCGC, for which the binding signal was 8.93 upbm affinity estimate (log intensity, higher = more binding, comparable within an allelic series) in test [1]; 8.9 upbm affinity estimate (log intensity, higher = more binding, comparable within an allelic series) in test [2]; 8.98 upbm affinity estimate (log intensity, higher = more binding, comparable within an allelic series) in [3]; 8.93 upbm affinity estimate (log intensity, higher = more binding, comparable within an allelic series) in [4]; 9.02 upbm affinity estimate (log intensity, higher = more binding, comparable within an allelic series) in test [5]; 8.94 upbm affinity estimate (log intensity, higher = more binding, comparable within an allelic series) in test [6]. In addition, the binding signal in [7] is 8.95 upbm affinity estimate (log intensity, higher = more binding, comparable within an allelic series); in [8], 8.95 upbm affinity estimate (log intensity, higher = more binding, comparable within an allelic series); in [9], 9.01 upbm affinity estimate (log intensity, higher = more binding, comparable within an allelic series); in [10], 9.01 upbm affinity estimate (log intensity, higher = more binding, comparable within an allelic series); in test [11], 8.97 upbm affinity estimate (log intensity, higher = more binding, comparable within an allelic series); in [12], 8.98 upbm affinity estimate (log intensity, higher = more binding, comparable within an allelic series). For the same sequence, the binding signal in test [13] is 9.03 upbm affinity estimate (log intensity, higher = more binding, comparable within an allelic series).
With CGCAGCGC, the binding signal in test [1] was 9.07 upbm affinity estimate (log intensity, higher = more binding, comparable within an allelic series); in test [2], 8.94 upbm affinity estimate (log intensity, higher = more binding, comparable within an allelic series); in test [3], 9.04 upbm affinity estimate (log intensity, higher = more binding, comparable within an allelic series); in [4], 8.96 upbm affinity estimate (log intensity, higher = more binding, comparable within an allelic series); in [5], 9.06 upbm affinity estimate (log intensity, higher = more binding, comparable within an allelic series); in [6], 9.12 upbm affinity estimate (log intensity, higher = more binding, comparable within an allelic series). Further, the binding signal was 9.01 upbm affinity estimate (log intensity, higher = more binding, comparable within an allelic series) in [7]; 8.94 upbm affinity estimate (log intensity, higher = more binding, comparable within an allelic series) in [8]; 8.99 upbm affinity estimate (log intensity, higher = more binding, comparable within an allelic series) in test [9]; 8.97 upbm affinity estimate (log intensity, higher = more binding, comparable within an allelic series) in test [10]; 9.06 upbm affinity estimate (log intensity, higher = more binding, comparable within an allelic series) in test [11]; 8.95 upbm affinity estimate (log intensity, higher = more binding, comparable within an allelic series) in [12]. Further, the binding signal in test [13] was 9.02 upbm affinity estimate (log intensity, higher = more binding, comparable within an allelic series).
Regarding CGCAACCG, the binding signal is 9.24 upbm affinity estimate (log intensity, higher = more binding, comparable within an allelic series) in test [1]; 9.05 upbm affinity estimate (log intensity, higher = more binding, comparable within an allelic series) in test [2]; 9.23 upbm affinity estimate (log intensity, higher = more binding, comparable within an allelic series) in test [3]; 9.03 upbm affinity estimate (log intensity, higher = more binding, comparable within an allelic series) in test [4]; 9.16 upbm affinity estimate (log intensity, higher = more binding, comparable within an allelic series) in test [5]; 9.07 upbm affinity estimate (log intensity, higher = more binding, comparable within an allelic series) in [6]. For the same sequence, the binding signal in test [7] is 9.2 upbm affinity estimate (log intensity, higher = more binding, comparable within an allelic series); in [8] it was 9.18 upbm affinity estimate (log intensity, higher = more binding, comparable within an allelic series); in test [9] it was 9.31 upbm affinity estimate (log intensity, higher = more binding, comparable within an allelic series); in [10] it was 9.14 upbm affinity estimate (log intensity, higher = more binding, comparable within an allelic series); in [11] it was 9.12 upbm affinity estimate (log intensity, higher = more binding, comparable within an allelic series); in [12], 9.2 upbm affinity estimate (log intensity, higher = more binding, comparable within an allelic series). Also, the binding signal in test [13] is 9.15 upbm affinity estimate (log intensity, higher = more binding, comparable within an allelic series).
